Test [1] relates to Aerobactin synthetase IucA (Klebsiella pneumoniae). As to the kind of experiment: inhibition of K. pneumoniae IucA enzyme – biochemical, Tocris library, absorbance (AID 1345561; call rule not given here;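 also: 100% = enzyme without compound and 0% = no enzyme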). The following applies: purified IucA enzyme assay, absorbance (OD) read-out; stronger effect = lower value;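 tested at 8 µM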.
A short description of test [2]: viability loss with induced miR-34 in A549 – imaging, A549 dox-inducible miR-34, nuclei and caspase counts, primary screen (AID 1347080). The note with it: A549 miR-34 inducible, Hoechst nuclei count, 48 h.
Test [3] can be described thus: galactose survival enhancers in mitochondrial complex I cybrids – cell-based, galactose medium, ATP luminescence, primary screen (AID 1645843;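 active = z-score of at least 1.8 in each of two replicates, scored against plate mean and spread of sample wells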;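 also: positive z means more ATP and so rescue of galactose-driven cybrid death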). The note with it: complex I mutant cybrid cells, 72 h, stronger effect = higher value.
Where [4] appears, read: stronger effect = lower value, cell number ratio, induced over uninduced.
Where [5] appears, read: measured here: relative caspase fold change +Dox/-Dox.
Where [6] appears, read: measured here: total cells with miR-34 induction, stronger effect = lower value.
[7] abbreviates: measured here: total cells without miR-34 induction.

We go through 21 compounds from PubChem BioAssay.

Structures are written as SMILES. Several values for one entry are separate records, joined by “and”; a condition that tells them apart may be missing. Equal entries are not always repeated. Activity calls are given as the source filed them.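 The calls were made as follows, unless noted: active = compounds whose cell count with miR-34 switched on is under 0.7 times the count with it off; inactive = the rest.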

As to `O=[N+]([O-])c1cc(Cl)ccc1S(=O)(=O)N1CCN(Cc2ccccc2)CC1`, the remaining activity in test [1] is 110% (inactive). Also, the fold change in test [2] (setting [4]) is 0.93 (inactive); in test [2] (setting [5]), 1.18. For the same compound, the cell count in test [2] (setting [6]) was found to be 8490; in test [2] (setting [7]), 9130. Besides, in test [3], the z-score was -0.68 (inactive).
For the compound `O=C(NCCCN1CCC2(CC1)OCc1ccccc12)[C@H]1CCCN1Cc1ccccc1`, the remaining activity in test [1] was 123% (inactive). Also, the fold change in test [2] (setting [4]) was 0.953 (inactive); in test [2] (setting [5]), 1.86. Also, the figures for the cell count in test [2] (setting [6]) and in test [2] (setting [7]) were 7790 and 8180, respectively. In test [3], the z-score is -0.88 (inactive).
Take `Cc1nc2ccc(NC(=O)Nc3ccnc4cccnc34)cc2o1`: the remaining activity in test [1] was 111% (inactive). Further, the fold change in test [2] (setting [4]) was 0.867 (inactive); in test [2] (setting [5]), 0.84. Further, the cell count in test [2] (setting [6]) came out at 7250; in test [2] (setting [7]), 8360. In test [3], the z-score was 1.19 (inactive).
On to `COc1cccc(C=NC=Nc2cccc(OC)c2)c1`, for which the remaining activity in test [1] was 120% (inactive). Also, the fold change is 0.917 (inactive) in test [2] (setting [4]) and 0.661 in test [2] (setting [5]). Moreover, the cell count in test [2] (setting [6]) was 8640; in test [2] (setting [7]) it was 9420. In addition, the z-score in test [3] is -0.08 (inactive).
Take `CN(Cc1ccccc1)C(=O)[C@H](Cc1ccc2ccccc2c1)NC(=O)[C@@H]1CCCN1C(=O)Nc1ccccc1[N+](=O)[O-]`: the remaining activity in test [1] was 123% (inactive). In addition, the fold change in test [2] (setting [4]) was 0.972 (inactive); in test [2] (setting [5]), 1.17. Also, the cell count in test [2] (setting [6]) was found to be 5700; in test [2] (setting [7]) it was 5860. Also, in test [3], the z-score was 1.83 (active).
With `CNC(=O)[C@H]1O[C@@H](n2cnc3c(NCc4cccc(I)c4)ncnc32)[C@H](O)[C@@H]1O`, in test [1], the remaining activity is 116% (inactive). The fold change was 0.865 (inactive) in test [2] (setting [4]) and 0.723 in test [2] (setting [5]). In addition, the cell count came to 8280 in test [2] (setting [6]) and 9570 in test [2] (setting [7]). Besides, the z-score in test [3] was 2.99 (active).
As to `Oc1ccc(-c2c(-c3ccccc3)nn3c(C(F)(F)F)cc(C(F)(F)F)nc23)cc1`, in test [1], the remaining activity is 95% (inactive). Also, the fold change in test [2] (setting [4]) is 0.915 (inactive); in test [2] (setting [5]), 2.74. In addition, the cell count was found to be 8170 in test [2] (setting [6]) and 8930 in test [2] (setting [7]). The z-score in test [3] is 0.225 (inactive).
With `CC[N+](C)(CC)CC(=O)Nc1c(C)cccc1C`, the remaining activity in test [1] was 109% (inactive). Moreover, the fold change in test [2] (setting [4]) was 0.963 (inactive); in test [2] (setting [5]), 0.801. The cell count in test [2] (setting [6]) was 8930; in test [2] (setting [7]) it was 9270. Also, in test [3], the z-score is 0.265 (inactive).
`CN1CCN(C2=Cc3ccccc3Oc3ccc(Cl)cc32)CC1`: the remaining activity in test [1] was 104% (inactive). The fold change was 0.963 (inactive) in test [2] (setting [4]) and 0.764 in test [2] (setting [5]). The cell count in test [2] (setting [6]) turned out to be 6800; in test [2] (setting [7]), 7060. Besides, the z-score in test [3] is -0.9 (inactive).
Take `CC1Nc2ccc(Cl)cc2S(=O)(=O)N1` (stereo unspecified): the remaining activity in test [1] is 102% (inactive). The fold change in test [2] (setting [4]) is 0.919 (inactive); in test [2] (setting [5]), 0.718. Besides, the cell count was 8550 in test [2] (setting [6]) and 9300 in test [2] (setting [7]). The z-score in test [3] was 0.035 (inactive).
`N[C@@H](CSS(=O)(=O)O)C(=O)O`: the remaining activity in test [1] was 94.5% (inactive). The fold change in test [2] (setting [4]) is 0.893 (inactive); in test [2] (setting [5]) it was 0.93. Moreover, the cell count stood at 8240 in test [2] (setting [6]) and 9220 in test [2] (setting [7]). Moreover, the z-score in test [3] was -0.57 (inactive).
On to `COc1ccc(Nc2ncnc3ccc(OC)cc23)cc1`, for which, in test [1], the remaining activity was 108% (inactive). In addition, the results for the fold change in test [2] (setting [4]) and in test [2] (setting [5]) were 0.902 (inactive) and 1.09, respectively. In addition, the figures for the cell count in test [2] (setting [6]) and in test [2] (setting [7]) were 6910 and 7660, respectively. Besides, the z-score in test [3] is -0.345 (inactive).
Consider `NC(=NCCc1ccc(I)cc1)SCCCC1CNCN1` (stereo unspecified), for which the remaining activity in test [1] is 98% (inactive). Moreover, the fold change in test [2] (setting [4]) is 1.01 (inactive); in test [2] (setting [5]), 0.754. Also, the cell count in test [2] (setting [6]) is 6720; in test [2] (setting [7]), 6680. The z-score in test [3] is -0.645 (inactive).
Regarding `COc1cc(C[C@H]2C(=O)OC[C@@H]2Cc2ccc(OC)c(OC)c2)ccc1O`, the remaining activity in test [1] is 104% (inactive). Also, the fold change was 0.937 (inactive) in test [2] (setting [4]) and 0.733 in test [2] (setting [5]). Besides, the cell count in test [2] (setting [6]) is 4240; in test [2] (setting [7]), 4530. Besides, the z-score in test [3] is -0.76 (inactive).
As for `Nc1ncnc2c1nc(Br)n2[C@@H]1O[C@@H]2COP(=O)(O)O[C@H]2[C@H]1O`, in test [1], the remaining activity was 114% (inactive). The fold change in test [2] (setting [4]) is 0.96 (inactive); in test [2] (setting [5]), 0.834. Also, the values for the cell count in test [2] (setting [6]) and in test [2] (setting [7]) were 8030 and 8360, respectively. In addition, in test [3], the z-score was -0.015 (inactive).
Take `COc1ccc(-c2nc(-c3ccc(-c4cccc(Cl)c4)o3)[nH]c2-c2ccc(OC)cc2)cc1`: the remaining activity in test [1] was 125% (inactive). For the same compound, the fold change in test [2] (setting [4]) was 0.932 (inactive) and 1.97 (inactive); in test [2] (setting [5]), 1.76 and 0.641. Also, the cell count was 4720 and 2100 in test [2] (setting [6]); 5060 and 1060 in test [2] (setting [7]). Also, the z-score in test [3] is -0.15 (inactive).
Consider `CC[C@H](CO)Nc1nc(Nc2cccc(-c3ccccn3)c2)c2ncn(C(C)C)c2n1`, for which, in test [1], the remaining activity was 119% (inactive). For the same compound, the figures for the fold change in test [2] (setting [4]) and in test [2] (setting [5]) were 1.12 (inactive) and 1.35, respectively. In addition, the cell count in test [2] (setting [6]) worked out at 1500; in test [2] (setting [7]), 1340. Further, the z-score in test [3] is -0.95 (inactive).
Regarding `Cc1ccccc1N=Nc1ccc(NC(=O)c2ccnn2C)c(C)c1`, the remaining activity in test [1] is 109% (inactive). Moreover, the fold change in test [2] (setting [4]) was 0.919 (inactive); in test [2] (setting [5]), 0.67. Also, the values for the cell count in test [2] (setting [6]) and in test [2] (setting [7]) were 5460 and 5950, respectively. Moreover, the z-score in test [3] is -0.675 (inactive).
On to `CN(C)C(=O)C(=O)c1cn(C)c2cc(Cl)c(C(=O)N3CCC(Cc4ccc(F)cc4)CC3)cc12`, for which the remaining activity in test [1] was 118% (inactive). In addition, the fold change is 1.09 (inactive) in test [2] (setting [4]) and 0.88 in test [2] (setting [5]). The cell count in test [2] (setting [6]) came out at 4920; in test [2] (setting [7]) it was 4530. In addition, the z-score in test [3] was -0.96 (inactive).
Consider `COC(=O)/C=C/c1cccc(N(Cc2ccc(-c3ccc(N(C)C)cc3)cc2)C(=O)C2CCCCC2)c1`, for which the remaining activity in test [1] was 97.3% (inactive). The fold change was 0.926 (inactive) in test [2] (setting [4]) and 1.8 in test [2] (setting [5]). Moreover, the cell count amounted to 7630 in test [2] (setting [6]) and 8240 in test [2] (setting [7]). In test [3], the z-score is 0.225 (inactive).
In the case of `O=[N+]([O-])c1cccc2c[nH]nc12`, in test [1], the remaining activity was 110% (inactive). In addition, the results for the fold change in test [2] (setting [4]) and in test [2] (setting [5]) were 0.915 (inactive) and 0.873, respectively. In addition, the cell count in test [2] (setting [6]) amounted to 7800; in test [2] (setting [7]), 8520. In test [3], the z-score was -0.1 (inactive).
